Compounds with a hit are over-represented: about 3.7% of the library has one in this group of screens.
Mtb UGM inh – blocks M. tuberculosis UGM enzyme; P9WIQ1; purified UGM, fluorescence polarization probe displacement; inhibition, % at 10 µM; 320,000 tested, 0.06% active; AID 504406; in the data active = inhibition above about 10%, passing the limit was not always enough
Rv3671c inh – Rv3671c (M. tuberculosis) protease inhibition; P9WHR9; 320,000 tested, 0.048% active; inhibition, % at 5.96 µM; AID 2606; in the data active = inhibition above about 38%;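 note: extracellular domain of Rv3671c used as enzyme; 0% = enzyme with DMSO and 100% = no enzyme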
FadD28 FP inh – blocks FadD28 binding to the bisubstrate probe; 360,000 tested, 0.22% active; inhibition, % at 12.5 µM; fluorescence polarization; AID 588549; in the data active = inhibition above about 8.5%, passing the limit was not always enough
Mtb bLac sens – beta-lactam sensitization of Mtb H37Rv; M. tuberculosis H37Rv growth with meropenem, percent inhibition; inhibition, % at 25 µM; 330,000 tested, 0.27% active; call rule not given here;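 note: growth measured after seven days incubation then overnight dye step; 0% = bacteria only wells and 100% = bacteria with antibiotic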
Mtb FBA inh – inhibitors of M. tuberculosis fructose-bisphosphate aldolase. 360,000 tested, 2.3% active. purified M. tuberculosis FBA, fluorescence read-out. inhibition, % at 1 µM;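 note: 0% = vehicle and 100% = reference inhibitor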
Target sequence (P9WQA3 whole entry, looked up): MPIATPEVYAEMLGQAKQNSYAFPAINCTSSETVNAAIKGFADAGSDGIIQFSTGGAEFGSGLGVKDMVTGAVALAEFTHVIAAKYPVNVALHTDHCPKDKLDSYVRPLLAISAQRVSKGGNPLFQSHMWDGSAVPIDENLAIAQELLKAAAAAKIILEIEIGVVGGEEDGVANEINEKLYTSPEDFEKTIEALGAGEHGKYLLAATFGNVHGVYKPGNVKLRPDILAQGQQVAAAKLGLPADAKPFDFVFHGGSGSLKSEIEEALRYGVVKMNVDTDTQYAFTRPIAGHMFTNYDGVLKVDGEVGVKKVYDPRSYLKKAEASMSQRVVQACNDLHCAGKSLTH
GDH-TPI counter-1 – GDH-TPI coupled enzyme inhibition counter-screen | GDH-TPI coupled enzyme counterscreen, NADH absorbance | inhibition, % at 4.8 µM | 360,000 tested, 1.2% active | AID 588335; in the data active = inhibition above about 30%;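 note: 0% = DMSO wells and 100% = wells lacking the enzyme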
Mtb FBA inh conf – Mtb FBA inhibition, confirmed; 5,600 tested, 78% active; inhibition, % at 1 µM; purified M. tuberculosis FBA, fluorescence read-out; shares compounds with Mtb FBA inh;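 note: 0% = vehicle wells and 100% = reference inhibitor wells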
GDH-TPI counter-2 – GDH-TPI inhibition counter-screen for FBA inhibitors | shares compounds with Mtb FBA inh | GDH-TPI coupled enzyme counterscreen, fluorescence | inhibition, % at 1 µM | 5,600 tested, 81% active | AID 652141; in the data active = inhibition above about 10%
GDH-TPI dose – inhibits GDH-TPI coupling enzymes in dose response; shares compounds with Mtb FBA inh; GDH-TPI coupled enzyme assay, fluorescence, artifact counterscreen; IC50, µM; 170 tested, 79% active; AID 652145; call rule not given here
* marks the source's active call; other numbers are inactive results; ? = inconclusive; . = no result shown; + = active, no number. Cut-off read from the data, not from the text of the source, unless noted: active = inhibition above about 27%; inactive = the rest.

SMILES	Mtb UGM inh	Rv3671c inh	FadD28 FP inh	Mtb bLac sens	Mtb FBA inh	GDH-TPI counter-1	Mtb FBA inh conf	GDH-TPI counter-2	others
O=C(c1ccccc1)c1coc(-c2ccccc2)c1	.	.	-3	.	0	8	.	.
CCOC(=O)C1=CNS(=O)(=O)NC1c1ccc2ccccc2c1 (stereo unspecified)	.	.	0	.	5	10	.	.
O=C(O)c1cc(S(=O)(=O)N2CCCCC2)ccc1N1CCCCC1	0	7	-2	5	-1	12	.	.
CC(C)CNC(=O)COC(=O)c1ccc(F)cc1Cl	-3	6	-2	17	-4	0	.	.
Cc1cccc(C)c1OC(=O)c1ccccc1	.	.	-2	.	-2	-5	.	.
CCN(C[C@H]1N[C@@](C)(C(=O)OC)[C@H]2C(=O)N(C)C(=O)[C@@H]12)S(=O)(=O)c1ccc(OC)cc1	.	5	-2	4	-1	1	.	.
COc1ccccc1-c1nnc(N)s1	0	6	1	10	46*	4	86*	76*
COc1ccc(-c2cc(C(=O)OCC(=O)Nc3cc(C)on3)c3ccccc3n2)cc1OC	-1	-9	0	-3	-1	0	.	.
COc1ccc(S(=O)(=O)Nc2nc3ccccc3nc2Nc2cccc(C(=O)O)c2)cc1	5	-6	?	0	32*	38*	+	+
Cc1c2cnccc2c(C)c2c1oc1ccccc12	.	.	-1	.	43*	3	115*	94*
COc1ccc(-c2coc3c(CN4CCOCC4)c(O)ccc3c2=O)cc1	2	-1	-2	3	41*	8	63*	50*
COc1ccc(-c2cc3c(=O)n(CC(=O)NCc4cccnc4)nc(C)n3n2)cc1	1	-4	-3	-3	28*	-3	16	11*
COc1cccc(C2CN(c3ccc(F)cc3F)N=C2c2cccs2)c1OC (stereo unspecified)	-1	2	-5	9	86*	5	168*	120*
CCCc1nc2ccc(N)cc2c(=O)n1Cc1ccccc1Cl	0	4	-2	2	28*	1	105*	83*
CCN(CC)CCn1c(SCC(=O)Nc2cccc(OC)c2)nc2c(sc3ccccc32)c1=O	1	-9	0	32	14	6	.	.
COc1ccc2c(c1)CCc1cc(C(=O)N3CCN(c4ccc(N5CCOCC5)nn4)CC3)sc1-2	1	0	-2	4	41*	34*	+	195*
COc1ccccc1C(=O)Nc1ccc2c(c1)C(=O)NC2=O	2	-11	0	0	-1	14	.	.
O=C(COC(=O)c1ccc(Cl)c(Cl)c1)NC1CCCC1	-6	-3	.	-3	-1	-5	.	.
COc1ccc(N/N=C(\C#N)C(N)=O)cc1	-5	6	0	-3	-5	20	.	.
Cc1cc(OCC(=O)NCC(O)c2ccccc2)c2c(C)cc(=O)oc2c1 (stereo unspecified)	-2	0	0	6	77*	2	17	-3
CCCSc1nnc(NC(=O)CSc2sc3c(O)cc(=O)[nH]c3c2C#N)s1	1	-10	16*	-7	93*	-3	12	-1	GDH-TPI dose=>10
CCOc1ccc(S(=O)(=O)Nc2cc(S(=O)(=O)N3CCOCC3)ccc2OC)cc1	-1	-4	-5	-7	-3	-4	.	.
CCN1CCN(c2cc3c(nn2)Oc2ccccc2N3C)CC1	-2	-4	0	2	73*	8	5	-5
Cc1ccccc1Nc1nc(N)nc(COC(=O)c2ccc3c(c2)OCCO3)n1	.	.	-5	.	-4	-5	.	.
O=C(COC(=O)c1cccc(F)c1)NC(=O)NCc1ccccc1	0	-3	0	-3	3	3	.	.
SMILES	Mtb UGM inh	Rv3671c inh	FadD28 FP inh	Mtb bLac sens	Mtb FBA inh	GDH-TPI counter-1	Mtb FBA inh conf	GDH-TPI counter-2	others
CCS(=O)(=O)N1N=C(c2ccc(NS(C)(=O)=O)cc2)CC1c1ccccc1 (stereo unspecified)	2	-17	-2	0	109*	19	12	1	GDH-TPI dose=0.98*
Cc1cc2cc(CCNC(=O)c3ccc(S(=O)(=O)N4CCCC4)cc3)c(=O)[nH]c2cc1C	0	-19	-3	7	2	13	.	.
Nc1nc2sc3c(c2cc1C(=O)N1CCOCC1)CCCC3	2	0	-1	-4	32*	1	56*	54*
CN(CCNC(=O)c1c[nH]c2c1ccc1ccccc12)CCNC(=O)c1c[nH]c2c1ccc1ccccc12	.	.	-12	.	30*	22	193*	173*
CCc1noc(C)c1C(=O)N1CCN(S(=O)(=O)c2ccc(Cl)cc2)CC1	4	4	-3	-6	33*	-10	94*	79*
COC(CNC(=O)c1ccc2nc3ccccc3c(=O)n2c1)OC	0	-14	1	2	61*	18	+	+
COC(=O)CNC(=O)COC(=O)c1ccc(OC)c([N+](=O)[O-])c1	-3	2	-2	11	-1	8	.	.
CCOC(=O)Cc1c(C)nc(N)[nH]c1=O	-3	0	-1	-2	0	1	.	.
CCCCn1nc2cc(C(=O)NCC34CC5CC(CC(C5)C3)C4)ccc2c1OC	0	3	0	74	31*	8	57*	43*
Cc1cc(=O)oc2c(CN3CCCCC3)c(O)ccc12	.	.	-2	.	.	16	.	.
Cn1c(-c2ccccc2)nc2cnccc21	0	1	-2	-3	2	20	.	.
COc1ccc(-c2ccc(C(=O)NCC(C)C)c3occc23)c(C)c1	.	.	-15	.	58*	10	166*	132*
CCC(C)Sc1cccc(-c2nc3ccc(C)cn3c2NCc2ccccc2)c1 (stereo unspecified)	1	2	0	25	39*	15	1	1
CC(=O)NCCNc1nc2cc(-c3ccc4c(ccn4C)c3)sc2c(=O)n1C	.	.	-3	.	33*	11	78*	83*
CC(NC(=O)Nc1ccc(F)cc1)c1ccc2c(c1)OCO2 (stereo unspecified)	1	0	-3	-15	-1	1	.	.
COCCCn1c(=N)c(C(=O)NCc2ccc3c(c2)OCO3)cc2c(=O)n3cccc(C)c3nc21	.	.	0	.	-2	4	.	.
CC(C)CC(c1nnnn1C(C)C)N1CCN(c2cccc(Cl)c2)CC1 (stereo unspecified)	1	2	-3	-7	42*	-5	+	+
